Results from PubChem BioAssay (NCI).
This is part of a sample that, as a whole, favours compounds with a hit. Of some 79,000 tested, about 15% had one in any assay. Cut-off read from the data, not from the text of the source: active = growth inhibition above about 70%; inactive = the rest.

Tests used:
[1] = NCI Yeast Anticancer Drug Screen. Data for the rad50 strain (AID 155);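 note: 0% = growth of vehicle-only cultures of the same strain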; conditions: S. cerevisiae rad50 strain growth inhibition; at 50.0 µM; active compounds read high
In short: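 Inhibition values express reduced yeast growth in compound-treated cultures relative to vehicle-treated controls.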

[2] = NCI Yeast Anticancer Drug Screen. Data for the mec2-1 strain (AID 157); conditions: S. cerevisiae mec2-1 strain, at 50.0 µM, active compounds read high
In short: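 Yeast mec2-1 mutant treated with compound. Readout: growth inhibition vs vehicle controls.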

[3] = NCI Yeast Anticancer Drug Screen. Data for the sgs1 mgt1 strain (AID 161);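 note: 0% = growth of cultures given vehicle only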; conditions: S. cerevisiae sgs1 mgt1 strain, at 50.0 µM, active compounds read high
In short: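 Test agents were incubated with a DNA-repair-mutant yeast strain. Growth was then read and compared against vehicle-treated controls.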

[4] = NCI Yeast Anticancer Drug Screen. Data for the cln2 rad14 strain (AID 165);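 note: 0% = growth equal to vehicle treated cultures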; conditions: S. cerevisiae cln2 rad14 strain, at 50.0 µM, active compounds read high
In short: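 cln2 rad14 yeast strain; compound exposure; growth inhibition read vs vehicle controls.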

[5] = NCI Yeast Anticancer Drug Screen. Data for the bub3 strain (AID 167); conditions: S. cerevisiae bub3 mutant strain, at 50.0 µM, active compounds read high
In short: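 Steps: expose the mutant yeast strain to compound; grow alongside vehicle-treated cultures; measure growth; express inhibition against the vehicle cultures.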

[6] = NCI Yeast Anticancer Drug Screen. Data for the mlh1 rad18 strain (AID 175); conditions: S. cerevisiae mlh1 rad18 strain growth inhibition; at 50.0 µM; active compounds read high
In short: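 Yeast w/ defined DNA-repair lesions; compound exposure; growth vs vehicle controls → % inhibition.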

Measured: growth inhibition

CCCCSCCO
inactive: [1] -0.65% | [2] -0.2% | [3] -4% | [4] -12.4% | [5] -4.4% | [6] 0.7%

Cc1ccc(C(CS(=O)(=O)c2ccc(C)cc2)c2ccccc2)cc1 (stereo unspecified)
inactive: [1] 0.5% | [2] 6.15% | [3] -7.8% | [4] -20.1% | [5] 1.7% | [6] -19.9%

CN(C)c1ccc([N+](=O)[O-])cc1
inactive: [1] -76.2% | [2] -24% | [3] -61.6% | [4] -43.1% | [5] -9.2% | [6] -57.4%

CCSCCNC(=O)NS(=O)(=O)c1ccc(C)cc1
inactive: [1] 4.85% | [2] -0.75% | [3] -6.45% | [4] 1.55% | [5] -11.4% | [6] 14%

O=c1oc2ccccc2c(O)c1Oc1ccccc1
inactive: [1] -7.35% | [2] 3.5% | [3] -15.3% | [4] -10.7% | [5] -12.5% | [6] -1.05%

CCOC(=O)C1=C(O)C(=O)N(Cc2ccccc2)C1
inactive: [1] -4.65% | [2] -29.6% | [3] 14.3% | [4] -0.7% | [5] 49.5% | [6] -23.8%

COc1cc(C)oc(=O)c1
inactive: [1] -6.1% | [2] 6.15% | [3] -2.45% | [4] -16.6% | [5] 8.1% | [6] 3.3%

CCC(C)(C)c1ccc(OCCOC(C)=O)cc1
inactive: [1] 3.1% | [2] -11.8% | [3] 26.1% | [4] -13.7% | [5] 18.7% | [6] 23.1%

CC(=O)Nc1cc(F)c(N=Nc2ccc([N+](=O)[O-])cc2)c(F)c1
inactive: [1] -9.5% | [2] -3.45% | [3] 22.1% | [4] -38.2% | [5] -28.1% | [6] -10.3%

N#CC(F)(F)C(F)(F)C(F)(F)C(F)(F)C(F)(F)C(F)(F)C(F)(F)F
inactive: [1] 33.5% | [2] -18.8% | [3] -11.2% | [4] -21.8% | [5] -15.3% | [6] -4.6%

CN(C)CCCNc1ncnc2nc[nH]c12
inactive: [1] -25.8% | [2] -43.7% | [3] -31.8% | [4] -19.8% | [5] -28.4% | [6] -0.15%

O=C(c1ccccc1)C(c1ccccc1)S(=O)(=O)N1CCOCC1 (stereo unspecified)
inactive: [1] 1.3% | [2] 13.3% | [3] 2.85% | [4] -13.1% | [5] -11.6% | [6] -7.65%

CCc1nc(-c2ccccc2)nc2c1nc(-c1ccc(C)cc1)n2Nc1ccccc1
inactive: [1] 0.85% | [2] 6.05% | [3] -2.95% | [4] -0.25% | [5] -4.45% | [6] 20.9%

COc1cc(CNC(=O)CCCCCCCCCCSSCCCCCCCCCCC(=O)NCc2ccc(O)c(OC)c2)ccc1O
inactive: [1] -20.4% | [2] -32.8% | [3] -22.9% | [4] 5.9% | [5] -13.3% | [6] -24.8%

COC1OCCCO1
inactive: [1] -12.6% | [2] 11.6% | [3] -6.45% | [4] -6.75% | [5] -0.1% | [6] -12.5%

COc1ccc2[nH]c3c4c(cc(-c5ccccc5)c3c2c1)C(=O)N(c1ccccc1)C4=O
inactive: [1] -11.1% | [2] -6% | [3] -16.6% | [4] 11.2% | [5] -4.3% | [6] -6.8%

CCCCCCCCSC(SCCCCCCCC)=C1C(=O)N(c2ccccc2)N=C1C
inactive: [1] -5.9% | [2] -12.3% | [3] 2.2% | [4] 19.6% | [5] -28.1% | [6] -13%

O=C(c1cccc([N+](=O)[O-])c1)N1CCOCC1
inactive: [1] -2.65% | [2] -10% | [3] 1.45% | [4] -36.4% | [5] 3.7% | [6] 14.1%

CCOC(=O)c1ccc(NC(=S)N2CCOCC2)cc1
inactive: [1] 13.1% | [2] 6.8% | [3] 14.8% | [4] 8.7% | [5] 2.55% | [6] -2.8%

O=C(O)CCCCC1CCSS1 (stereo unspecified)
inactive: [1] 32.2% | [2] 15.8% | [3] 46% | [4] 20.1% | [5] 25.5% | [6] 20.9%

O=C(O)/C1=C/CCC(C(=O)O)CCC1 (stereo unspecified)
inactive: [1] -4.15% | [2] -1.95% | [3] -7.35% | [4] -44.6% | [5] -12.5% | [6] 22.9%

CC1(C)/C(=N\NC(N)=O)C2CCC1C2 (stereo unspecified)
inactive: [1] -19.9% | [2] -25.6% | [3] 2.65% | [4] -4.05% | [5] -11.6% | [6] -16.9%

O=[N+]([O-])c1ccccc1Oc1ccccc1
inactive: [1] 33.6% | [2] -8.65% | [3] 5.65% | [4] 14.2% | [5] -14.7% | [6] 8%

COc1ccccc1-n1c(O)c(N=Nc2ccccc2)c(=O)n(-c2ccc(C)cc2)c1=S
inactive: [1] 38.3% | [2] -8.95% | [3] 66.8% | [4] -10.8% | [5] -2.2% | [6] 12.8%

COc1cc(C(C#N)NNC(=O)Cc2ccccc2)cc(OC)c1OC (stereo unspecified)
inactive: [1] -18.9% | [2] -54.1% | [3] -53.9% | [4] 18.5% | [5] -45.8% | [6] -49.8%

O=C(CC(=O)Nc1ccccc1)NNC(Sc1ccccc1)c1cc(N=Nc2ccc(Br)cc2)ccc1O (stereo unspecified)
inactive: [1] 4.6% | [2] 14.1% | [3] 11.2% | [4] -10% | [5] -2.9% | [6] -4.7%

Nc1c(S(=O)(=O)O)cc2cc(S(=O)(=O)O)ccc2c1N
inactive: [1] 9.9% | [2] -12.6% | [3] 6% | [4] -15.7% | [5] 17.8% | [6] 24.9%

CC(C)C(C(=O)O)N1C(=O)c2ccccc2C1=O (stereo unspecified)
inactive: [1] -16.2% | [2] -1.5% | [3] -12.2% | [4] -31.6% | [5] -16.1% | [6] -4.15%

COC(=O)[C@@]1(NC(=O)C(CC(=O)OC(C)(C)C)NC(=O)OC(C)(C)C)C[C@H]1C (stereo partly specified)
inactive: [1] -48.8% | [2] -28.6% | [3] -33.2% | [4] 6.15% | [5] -3.25% | [6] -14%

CCOC(=O)/C(Cl)=C1\SN(C(=O)OCC)N=C1C
inactive: [1] -7.65% | [2] -3.7% | [3] -11.4% | [4] 54.7% | [5] 3.8% | [6] 3.65%

CN1CN(c2ccccc2)C2(CCN(c3nc4ccccc4s3)CC2)C1=O
inactive: [1] -29.7% | [2] -6.1% | [3] -22.8% | [4] -18.4% | [5] 3.2% | [6] -17.1%

CCCCCCC1(C=O)NC(=O)NC1=O (stereo unspecified)
inactive: [1] 4.2% | [2] -12% | [3] -11.2% | [4] -14.1% | [5] -4.6% | [6] -1.35%

CCN(CC)c1nc(N(C)C)nc(N(C)C)n1
inactive: [1] -9% | [2] -4.3% | [3] 2.15% | [4] -7.25% | [5] 18.7% | [6] 7%

CCCCCCn1cnc2c(=S)nc[nH]c21
inactive: [1] 24.6% | [2] 8.35% | [3] 10.8% | [4] 7.45% | [5] -0.65% | [6] 12.8%

O=[N+]([O-])c1cc(C(F)(F)F)ccc1F
inactive: [1] -16% | [2] -15.2% | [3] -2.3% | [4] -25.8% | [5] -12.4% | [6] -0.15%

O=c1nc(Nc2ccccc2)ccn1C1OC(CO)C(O)C1O (stereo unspecified)
inactive: [1] -7.95% | [2] 0.25% | [3] 0.2% | [4] 12% | [5] 7.55% | [6] 5.85%

CCOC#CCCOCc1ccccc1
inactive: [1] -28.9% | [2] -46.2% | [3] -5.25% | [4] -1.65% | [5] -11% | [6] -16.6%

c1ccc2cc3c(NC4=NCCO4)cccc3cc2c1
inactive: [1] -2.8% | [2] 5.9% | [3] -2.7% | [4] 22.4% | [5] 33.1% | [6] 16.2%

CCCC(=O)c1ccc(C)cc1
inactive: [1] -1.2% | [2] -18.8% | [3] -4.2% | [4] 13.5% | [5] 8.65% | [6] 2.65%

O=C1C(=O)C(c2ccccc2)S(=O)(=O)C1c1ccccc1 (stereo unspecified)
inactive: [1] -5.3% | [2] -5.05% | [3] -6.3% | [4] 4.3% | [5] 7.55% | [6] 14.6%

Cn1c(O)c(C=Nc2ccccc2Cl)c(=O)n(C)c1=O
inactive: [1] -11.1% | [2] -4.65% | [3] -9.7% | [4] -38.6% | [5] 0.55% | [6] -28.4%
